RMI-FANCM inh: disruptors of RMI1/RMI2 association with MM2 peptide – biochemical, fluorescence polarization, human, primary screen; RMI core complex with F-MM2 peptide; active compounds read low; FP signal (polarization) at 33 µM; 0.58% of 70,000 active; AID 1159607, 2016; in the data active = FP signal below about 40
Large screens that a line does not name were inactive. Shown is part of a subset that was picked to be rich in hits.

Nc1ccc2c(c1)CCCN2S(=O)(=O)c1ccccc1	none
CCCN1CCCc2cc(CCNC(=O)C(=O)NCC(C)C)ccc21	none
O=C(CN1C(=O)/C(=C\c2cccs2)SC1=S)Nc1cccc(Br)c1	none
Cc1c(C(=O)OC(C)C)c2cc(OC(=O)c3ccco3)ccc2n1C(=O)c1ccco1	none
CCOC(=O)C1CCCN(CC(O)COc2ccccc2Br)C1 (stereo unspecified)	none
CCCCCC(=O)N=Nc1c(O)[nH]c2ccc([N+](=O)[O-])cc12	none
Cc1csc(N=CN(C)C)c1C#N	none
Cc1nnc2ccc(N3CCN(C(=O)COc4ccc(F)cc4F)CC3)nn12	none
Cc1ccc2oc3nc(N)c(C#N)cc3c(=O)c2c1	RMI-FANCM inh 5
CCOC(=O)CCC(=O)NCc1ccc2[nH]c3c(c2c1)CCCC3	none
CC(CNC1CCCCC1)OC(=O)c1ccccc1 (stereo unspecified)	RMI-FANCM inh 19
COc1ccc(Cl)cc1NC(=O)CSc1nc2c(c(=O)[nH]1)CN(Cc1ccccc1)CC2	none
C=CCN1C(=O)C(C)(C)COc2cc(NC(=O)c3ccccc3C(F)(F)F)ccc21	none
Cc1oc(-c2ccc(Cl)cc2[N+](=O)[O-])cc1C(=O)Nc1ccc(S(N)(=O)=O)cc1	RMI-FANCM inh 13
NC(=O)NC(=O)Cc1nc2ccccc2s1	none
COc1ccc(-c2cc3ccc4c(c3oc2=O)CN(CC2CCCO2)CO4)cc1OC (stereo unspecified)	none
COc1ccc(-c2ccc(N3CCCC(C(=O)Nc4ccc(C(N)=O)cc4)C3)nn2)cc1 (stereo unspecified)	none
CC(=O)c1c(C)nn(-c2ccccc2)c1-c1ccccc1[N+](=O)[O-]	none
CC(=O)Nc1nnc(SCC(=O)Nc2ccc([N+](=O)[O-])cc2)s1	none
Cc1ccc(S(=O)(=O)N=Cc2cccc([N+](=O)[O-])c2)cc1	none
CCOC(=O)CSc1ccc(S(N)(=O)=O)cc1[N+](=O)[O-]	none
O=C(O)/C=C\C(=O)Nc1cccc2ccccc12	RMI-FANCM inh -3
CN1[C@@H]2CC[C@H]1CC(OC(=O)C(O)c1ccccc1)C2 (stereo partly specified)	none
CCn1nccc1C(=O)Nc1sc2c(c1-c1nc3ccccc3s1)CCC(C)C2 (stereo unspecified)	none
Nc1ncnc2c1CCC2	none
N#Cc1c(-c2ccco2)c2c([nH]c1=O)-c1ccccc1CC2	none
O=S(=O)(N=Cc1cc(Br)ccc1O)c1ccccc1	RMI-FANCM inh 21
CCCN1CCCc2cc(CCNC(=O)COc3ccccc3F)ccc21	none
COc1cccc(C2Nc3ccccc3C(=O)N2c2ccc(F)cc2)c1O (stereo unspecified)	none
CC(C)(C)c1cc(C(=O)NNC(=O)Nc2cccc(Cl)c2)n(Cc2ccccc2)n1	none
CCOC(=O)C1CCN(C(=O)CC2CSc3nc(C(C)C)cc(=O)n32)CC1 (stereo unspecified)	none

From PubChem BioAssay
